# USP10 inh: blocks human USP10 ubiquitin-rhodamine cleavage. Q14694. purified USP10, Ub-rhodamine fluorescence, 60 min. inhibition, % at 20 µM. 47,000 compounds, 1.1% hits
# USP28 inh: inhibitors of human USP28 deubiquitinase. 47,000 compounds, 3% hits. purified USP28, Ub-rhodamine cleavage fluorescence, 30 min. inhibition, % at 25 µM. Q96RU2. AID 1645857
# USP8 inh: blocks human USP8 ubiquitin-rhodamine cleavage. inhibition, % at 20 µM. 47,000 compounds, 4.2% hits. P40818. purified USP8, Ub-rhodamine cleavage fluorescence, 30 min
# UCHL1 block: blocks human UCHL1 ubiquitin-rhodamine cleavage; P09936; purified UCHL1, Ub-rhodamine cleavage fluorescence; inhibition, % at 20 µM; 47,000 compounds, 0.2% hits; AID 1645859
# OTUD3 block: inhibitors of human OTUD3 deubiquitinase; purified OTUD3, Ub-rhodamine fluorescence, 2 h; inhibition, % at 25 µM; 47,000 compounds, 0.7% hits
# Target sequence (Q5T2D3 whole entry, looked up): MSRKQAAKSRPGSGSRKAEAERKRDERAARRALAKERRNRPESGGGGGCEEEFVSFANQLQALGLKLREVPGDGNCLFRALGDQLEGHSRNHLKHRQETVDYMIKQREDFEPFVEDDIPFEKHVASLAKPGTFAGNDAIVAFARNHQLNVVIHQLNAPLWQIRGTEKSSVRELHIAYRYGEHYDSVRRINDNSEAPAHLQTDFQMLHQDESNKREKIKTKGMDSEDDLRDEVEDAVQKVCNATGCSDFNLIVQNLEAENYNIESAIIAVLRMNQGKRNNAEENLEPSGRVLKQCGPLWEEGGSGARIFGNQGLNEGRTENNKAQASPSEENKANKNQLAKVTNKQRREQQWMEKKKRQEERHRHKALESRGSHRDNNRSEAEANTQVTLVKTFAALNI
# USP7 inh: human USP7 deubiquitinase inhibition; purified USP7, Ub-rhodamine cleavage fluorescence; 47,000 compounds, 0.3% hits; inhibition, % at 20 µM; Q93009
# Starred values were filed as active, the others as inactive; . = no result given. Compounds with a hit are over-represented: about 6.8% of the library has one in this group of screens. Cut-off read from the data, not from the text of the source: active = inhibition above about 30%; inactive = the rest.
SMILES,USP10 inh,USP28 inh,USP8 inh,UCHL1 block,OTUD3 block,USP7 inh
Cc1cc(=O)n(CC(=O)Nc2ccccc2)c(Nc2ccc(F)cc2)n1,10,43*,-3,0,-1,-8
O=C(Nc1nc2ccc(F)cc2s1)c1cccc2c(Br)cccc12,4,-1,21,1,4,6
Cc1ccc(CNC(=O)CNc2cc(C)nc3nc(-c4cccnc4)nn23)cc1,-4,0,-1,-1,0,0
Cc1ccc(NC(=O)c2c3c(nc4ccccc24)CCCCC3)c(C)c1,-5,6,12,1,4,3
CCc1ccccc1NC(=O)c1c(O)c2cnn(C)c2[nH]c1=O,0,-16,84*,-2,-12,-1
CC1=C(C(=O)OC2CCCC2)C(c2ccc(Cl)c([N+](=O)[O-])c2)CC(=O)N1 (centres undefined),6,6,0,6,4,-46
O=C(Nc1cccc(-c2nc3cnccc3o2)c1)c1ccc(Br)o1,1,3,66*,1,21,20
CCCCn1c(=O)c2sccc2n2c(CCC(=O)NC3CCCC3)nnc12,-1,-2,-23,-2,1,-19
O=C(N[C@H]1CCCc2ccccc21)c1cc(-c2ccco2)on1,-6,0,33*,-1,1,4
Cc1ccc(S(=O)(=O)c2c(C(=O)N3CCCCC3)cnc3ccc(Cl)cc23)cc1,2,13,20,5,17,9
NS(=O)(=O)c1ccc(CCNC(=O)c2cc(-c3ccc4c(c3)OCO4)nc3ccccc23)cc1,16,14,31*,4,-12,-9
O=C(Cc1ccccc1C(=O)O)Nc1cccc2ccccc12,-6,-23,71*,-6,-11,-13
Cc1cc(N2CCN(c3ncccn3)CC2)nc2ccc(NC(=O)c3cccnc3)cc12,-6,21,0,4,4,-2
COc1ccccc1CNC(=O)Cn1cnc(S(=O)(=O)N2CCCC2)c1,2,5,7,-1,1,1
O=C(NCc1ccccc1F)c1nc2n(n1)-c1ccccc1S(=O)(=O)N2,12,5,0,1,0,3
Cc1cccc(C(=O)Nc2ccc(NC(=O)COc3ccccc3Cl)cc2)c1,9,-2,67*,0,-3,5
COc1ccccc1NC(=O)NCCc1cn(C)c2ncccc12,-1,37*,13,1,4,-8
Cc1nn(C)c2c1[C@@H](c1ccc3c(c1)OCCO3)[C@H](NC(=O)c1ccc(Cl)cc1)C(=O)N2,-2,18,-8,1,5,0
Cc1sc(NC(=O)Cn2nnc3ccccc32)nc1-c1ccc2c(c1)CCN2C(=O)c1ccccc1F,56*,-4,50*,3,3,9
CC(C(=O)Nc1cccc2ccccc12)(C(F)(F)F)C(F)(F)F,-5,0,9,-3,0,-8
CC(C)CCNC(=O)c1ccc2ccnc(N3CCN(c4ccccc4F)CC3)c2c1,-8,-15,67*,4,-20,0
N#Cc1ccccc1NC(=O)Cc1cccc2ccccc12,1,21,-285,3,15,1
Cc1sc2nc(SCC(=O)Nc3ccccc3O)n(Cc3ccco3)c(=O)c2c1C,21,12,54*,8,11,9
COc1c(C)c(OC(=O)c2c(C)c(C)c(OC(=O)c3c(C)c(C)c(O)c(C)c3O)c(C)c2OC)c(C)c(C)c1C(=O)O,66*,70*,9,0,13,5
Nc1c(C(=O)NCC2CCCO2)nnn1-c1ccccc1Cl (centres undefined),2,10,32*,2,11,2
SMILES,USP10 inh,USP28 inh,USP8 inh,UCHL1 block,OTUD3 block,USP7 inh
Cn1cc(NC(=O)Nc2cccc3ccccc23)c2ccccc21,-11,0,89*,7,-11,-5
Cc1cc(O)c(Oc2cc(C)cc(O)c2O)c(O)c1,2,47*,0,0,34*,-81
CC(C)(Oc1ccc(Cl)cc1)C(=O)NCc1nc2ccccc2[nH]1,-8,-16,-14,-5,-8,0
COc1cccc(N2CCN(c3ccc4nnc(CCC(=O)NCC5CCCO5)n4n3)CC2)c1 (centres undefined),0,-18,1,-4,-8,-1
O=C(NC[C@H]1OC[C@@H]2CCN(Cc3ccncc3)C[C@@H]21)c1ccno1,0,13,-28,6,10,6
COc1ccc(NC(=O)Cn2cc(C(=O)c3ccc(F)cc3)c(=O)c3cc(C)ccc32)cc1OC,21,-14,55*,9,-9,13
O=C(Nc1ccc(-n2cccc2)cc1)c1cccc([N+](=O)[O-])c1,19,8,31*,-4,0,0
O=C(NC1CCCCCC1)c1cc(-c2cccnc2)n[nH]1,0,-3,-18,-1,-11,0
Cc1cccc(N2CCN(C(=O)c3nnn(-c4ccc(F)cc4)n3)CC2)c1,6,56*,20,4,16,3
Cc1cc(C(=O)Nc2cc(C)n(Cc3ccc(Cl)cc3)n2)no1,2,72*,0,0,2,-5
O=C1C(NS(=O)(=O)Cc2ccc(Cl)cc2)CCN1c1ccccc1 (centres undefined),5,8,31*,9,9,16
CCc1ccc(NC(=O)CSc2[nH]c(=O)c(C(=O)O)cc2C#N)cc1,-2,48*,54*,-4,28,1
O=C(Nc1nccnc1C(=O)NCc1ccccn1)c1ccccc1,-1,-12,38*,1,-5,1
O=C(NCCNS(=O)(=O)c1ccc(Cl)c(Cl)c1)c1ccccc1,3,10,6,4,7,1
COCCCNC(=O)c1ccc(Cn2c(=O)c3ccccc3n(CC(=O)NCc3ccco3)c2=O)cc1,-2,-3,-22,-11,-17,-2
COc1ccccc1-n1nnc(C(=O)N2CCCC2)c1-c1ccccn1,0,0,13,0,2,7
O=C(c1cnc(-c2ccccc2)nc1-c1ccccc1)N1CCN(c2ccccc2F)CC1,4,-10,0,6,-3,7
O=C(CCc1ccc(S(=O)(=O)N2CCOCC2)cc1)Nc1ccc2c(c1)OCCO2,6,61*,-6,0,-8,6
O=C(NCc1ccc(F)cc1)c1cnc2ccccc2n1,-6,-10,-4,-3,-9,-8
Nc1c(-c2nc(-c3ccc(F)cc3)no2)nnn1-c1ccccc1F,1,-6,35*,1,1,8
COc1ccc(CCC(=O)Nc2ccc3c(c2)Sc2ncccc2C(=O)N3C)cc1,-12,55*,-17,-7,3,-3
Cc1ccc(Cl)cc1NC(=O)c1cc(-c2ccccn2)n[nH]1,23,-8,19,2,-8,17
Cc1ccc2nc(NC(=O)C3CCCN3S(=O)(=O)c3ccc4c(c3)OCCO4)sc2c1 (centres undefined),2,53*,17,6,0,7
